# Source: PubChem BioAssay (NCI)
# The panel holds about 83,000 compounds, 20% with a hit somewhere; the sample as a whole holds those more often.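 A percent growth of 40 corresponds to 60% growth inhibition; 0 means no net growth; -100 means all cells died. Active threshold: below 10.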 A number with no mark means an inactive call. The source made the active and inactive calls.
# System: EKVX NSCLC
# Experiment: NCI-60 one-dose screen, 48 h (100 = growth as untreated, 0 = no growth, -100 = all killed)
# Conditions: 10 µM unless noted
row,Structure (SMILES),growth
1,COC(=O)[C@]12CC[C@@H](C)[C@H](C)[C@@H]1C1=CC[C@@H]3[C@@]4(C)C[C@@H](OC(C)=O)[C@H](O)[C@@](C)(COC(C)=O)[C@@H]4[C@H](O)C[C@@]3(C)[C@]1(C)CC2,-88.8% (active)
2,N#Cc1c(-c2ccco2)nc2c(c(-c3ccccc3)nn2-c2ccccc2)c1-c1ccc(O)cc1,56.4%
3,CC(=O)c1c(C)[nH]c(-c2nc3ccc(N4CCN(C)CC4)cc3[nH]2)c1-c1ccc2c(c1)OCCO2,45.2%
4,COc1ccc(C(=O)c2ccc(C)cc2)c(OC)c1OC,92.7%
5,C[C@H]1OC(=O)/C=C/[C@@H](O)[C@@H](O)CCCCCCCC[C@@H]1O,99.6%
6,COc1ccccc1-n1cnc(N)c1C(=O)c1cc(OC)c(OC)c(OC)c1,55.3%
7,COc1ccc(/C=C(\C#N)c2cc3ccccc3n2S(C)(=O)=O)cc1,85.9%
8,Cc1cccc2c1NC(=O)[C@@]21[C@H](C(=O)c2ccccc2)[C@]2(C(=O)Nc3ccccc32)[C@H]2CCCN21,30.6% [100 µM]
9,N=c1ccc2nc3c(cc(N)c4ccccc43)oc-2c1,-33.9% (active)
10,COc1cccc(-c2nn(-c3ccccc3)cc2-c2ccnc(NCCCNS(=O)(=O)c3ccc(Br)cc3)c2)c1,66%
11,Cc1ccc(-c2nn(Cc3cn(-c4cc(C)nc5ccccc45)nn3)c3ncnc(N)c23)cc1,57.3%
12,COc1ccc2c(c1)c1nc3cc(C)c(C)cc3nc1n2CCN(C)C,13.2%
